Experimental data as given in PubChem BioAssay AID504652 (National Center for Advancing Translational Sciences (NCATS), 2011).
“And” between values parts separate entries of the source, which are not always exact repeats. Identical values can stand only once. Among all 360,000 compounds or so, about 11,000 (3.1%) were called active. Cut-off read from the data, not from the text of the source: active = activity change below about -30%; inactive = the rest. Shown is part of a subset that was picked to be rich in actives.

The compounds below were run against D(1A) dopamine receptor (Homo sapiens) (UniProt P21728) (assay: Antagonist of Human D 1 Dopamine Receptor: qHTS). Details: HEK293 TREx D1 cells, calcium flux, dopamine EC80; at 10 µM; active compounds read low.
Excerpt: Dopamine receptors (DARs) are involved in the etiology and/or therapy of a number of neuropsychiatric and endocrine disorders. For instance, all receptor-based antiparkinsonian drugs work via stimulating the […] DAR subtype whereas all FDA-approved antipsychotic agents are antagonists of this receptor. […] There are three different types of allosteric modulators that we are seeking, two of which will stimulate or augment receptor signaling, allosteric agonists and potentiators, while the third, allosteric antagonists, will attenuate receptor signaling. The present primary screening assay measures compound antagonism after an EC80 addition of dopamine by tracking calcium flux in a […], inducible Hek293 Trex D1 cell line. NIH Chemical Genomics Center [NCGC] NIH Molecular Libraries Probe Centers Network [MLPCN] MLPCN Grant: NS064831-01 Assay Submitter (PI): David Sibley
Freshly passaged cells are plated in 1536 well black, clear bottom plates at a density of 4000 cells/well in 3 ul of complete media containing 1x tetracycline inducer. After an overnight incubation at 30 C in 5% CO2, cells are loaded with 2 ul of the no wash Calcium Assay Kit (ABD Bioquest) and incubated at room temperature for 30 to 90 minutes. Agonist read: A 10 cycle (1 second/cycle) baseline measurement is taken and then the FDSS online 1536 pintool delivers 23 nl of compound library (as well as dopamine controls) to the plate. The plate is measured for kinetically at 1 cycle/sec for 180 seconds. Following the 180 second read, 1 ul of an EC80 (negative modulation assay) is delivered by an onboard pipette head. Measurements are taken kinetically for an additional 180 seconds.
% is set by controls: 0 for no effect and ±100 for the full control effect.

Sequence of D(1A) dopamine receptor (Homo sapiens) (P21728 whole entry, looked up): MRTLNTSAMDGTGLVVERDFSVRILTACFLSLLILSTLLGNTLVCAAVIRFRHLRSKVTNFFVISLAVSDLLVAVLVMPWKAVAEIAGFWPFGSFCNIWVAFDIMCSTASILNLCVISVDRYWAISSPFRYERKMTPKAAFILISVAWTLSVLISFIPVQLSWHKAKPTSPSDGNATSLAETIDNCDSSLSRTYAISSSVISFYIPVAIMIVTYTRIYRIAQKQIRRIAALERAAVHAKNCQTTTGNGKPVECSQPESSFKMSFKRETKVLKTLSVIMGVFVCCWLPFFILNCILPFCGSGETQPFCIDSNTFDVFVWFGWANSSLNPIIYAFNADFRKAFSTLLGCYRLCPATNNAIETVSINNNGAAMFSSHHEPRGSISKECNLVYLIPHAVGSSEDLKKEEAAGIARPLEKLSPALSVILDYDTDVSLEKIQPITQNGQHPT

Structure (SMILES) | activity change, negative = inhibition
O=C(CSc1nnc(-c2ccc(NS(=O)(=O)c3ccccc3)cc2)o1)NCC1CCCO1 (configuration not stated) | -3.8% (inactive)
CCc1ccc(Nc2nn3c(=O)c4cc5c(cc4nc3s2)OCO5)cc1 | 7.15% (inactive)
CCC(=O)N1CCc2cc(CNS(=O)(=O)c3ccc(Br)s3)ccc21 | -7.89% (inactive)
CN(CC(=O)NCC(c1ccccc1)N1CCCC1)S(=O)(=O)c1ccc(Cl)cc1 (configuration not stated) | 12.1% (inactive)
COc1ccc(C(C[N+](=O)[O-])n2nc(C)cc2C)cc1 (configuration not stated) | 13.7% (inactive)
COc1cc(OC)cc(C(=O)Nc2ccc3nc(Nc4cccc(C(F)(F)F)c4)cc(C)c3c2)c1 | -9.91% (inactive)
Cc1ccc(C)c(N2CCN(C(=O)Cn3nc(C)c4sc5ccccc5c4c3=O)CC2)c1 | 5.73% (inactive)
Cc1ccc2nc(COc3cccc(NC(=O)c4ccccc4Cl)c3)cc(=O)n2c1 | -6.97% (inactive)
Cc1ccc(O)c(NC(=O)CCS(=O)(=O)c2nc(-c3ccc4c(c3)OCO4)cc(C(F)(F)F)n2)c1 | -20.8% (inactive)
CC1CCN(c2ccc(S(=O)(=O)Nc3cc(C(=O)O)cc(C(=O)O)c3)cc2[N+](=O)[O-])CC1 | 21.6% (inactive)
Cc1ccc(-n2c(C)cc(/C=C(\C#N)C(=O)NCC3CCCO3)c2C)cc1 (configuration not stated) | -101% (active)
O=CN1CCN(C(=O)c2ccc(Br)o2)CC1 | -36.1% (active)
CCOc1cc(NC(=S)NCc2ccco2)c(OCC)cc1NC(=O)c1ccco1 | -1.48% (inactive)
Cc1ccc(OCCCCN2CCCCC2)c(Br)c1 | -23.4% (inactive)
C[C@H](NC(=O)c1nc[nH]c1C(=O)N[C@@H](C)C(=O)OC(C)(C)C)C(=O)OC(C)(C)C | -89.3% (active)
Cc1ccc2nc(COc3ccccc3NC(=O)Nc3ccc(F)c(Cl)c3)cc(=O)n2c1 | -18.5% (inactive)
O=C(O)C1CCCN1S(=O)(=O)c1ccc2c(c1)CCC2 (configuration not stated) | -38.4% (active)
CCc1nn(CCCC(=O)NC(C)c2ccccc2)c(=O)c2cc3occc3n12 (configuration not stated) | 5.05% (inactive) and -4.27% (inactive)
CCOC(=O)CN1C(C(=O)c2ccccc2)=C(OC(=O)C(C)(C)C)c2ccccc2S1(=O)=O | -13.9% (inactive)
COc1ccccc1C(=O)OCC(=O)NCCNC(=O)COC(=O)c1ccccc1OC | 9.27% (inactive)
N=C(N)SCc1cccc2ccccc12 | -51.9% (active)
COC(=O)CC1=NN(c2ccccc2)C(=O)C1 | -33.1% (active)
COc1ccc(N2CCN(C3=NS(=O)(=O)C(c4cccc(Br)c4)=C3C)CC2)cc1 | -8.66% (inactive)
COc1cccc(C(=O)NC2CCN(C#N)CC2)c1 | 4.13% (inactive)
CCCN(CCC)C(=O)C1CCCN(c2ncnc3c2nc2n3CCCCC2)C1 (configuration not stated) | 11.5% (inactive)
COc1ccc(N2CCN(c3nc(-c4ccccc4F)nc4ccccc34)CC2)cc1 | -14.4% (inactive)

Structure (SMILES) | activity change, negative = inhibition
Cc1nc2nc(NCc3cccc(Br)c3)[nH]n2c(=O)c1Cc1ccccc1 | -2.6% (inactive)
O=C(Nc1c(-c2ccc(F)cc2)nc2ccccn12)c1cccc(F)c1 | -0.545% (inactive)
CC(=O)N1CCc2cc(Br)cc(S(=O)(=O)CCC(=O)NCCc3ccc(Cl)cc3)c21 | -8.71% (inactive)
CCC(=O)N(CCc1ccccc1)Cc1cc2cc(C)ccc2[nH]c1=O | 13.5% (inactive)
COc1ccc(Cl)cc1C(=O)OCC(=O)NCc1cccs1 | -19.7% (inactive)
COCCNCCOCCOc1cccc(OC)c1 | 12.6% (inactive)
COc1ccc(NC(=O)C2=NNC(=O)CC2)cc1S(=O)(=O)N1CCCCC1 | -34.7% (active)
O=C(Nn1cnnc1)c1ccc([N+](=O)[O-])cc1 | -2.94% (inactive)
CCOC(=O)c1[nH]c(C)c(CCC(=O)NCc2ccccc2C)c1C | -16.9% (inactive)
O=C(O)CC/C(=C\c1cc2c(cc1Br)OCO2)c1nc2ccccc2s1 | -6.84% (inactive)
Cc1ccc(NC(=O)CSc2nc3c(c(=O)[nH]2)CN(Cc2ccc4c(c2)OCO4)CC3)cc1C | 11.3% (inactive)
COc1ccc(-c2cc(C(F)(F)F)n3nc(-c4ccccc4)cc3n2)cc1OC | 6.49% (inactive)
CCOC(=O)c1cc(NC(=O)c2ccc(F)cc2)c(=O)n2c1oc1ccccc12 | 0.884% (inactive)
CC(=O)Cn1cnc2c(cnn2-c2ccccc2)c1=O | -39.3% (active)
Cc1ccc2nc(N3CCN(c4cccc(Cl)c4)CC3)c3nnnn3c2c1 | -5.5% (inactive)
O=C(CCN1CCN(c2ccccc2)CC1)NNC(=S)Nc1ccccc1 | -7.38% (inactive)
O=C(CSc1nccc(=O)[nH]1)Nc1ccc(N2CCOCC2)c(Cl)c1 | -3.03% (inactive)
Cc1ccc(C2CC(c3cccc(C)c3)n3nc(N)nc3N2)cc1 (configuration not stated) | 9.87% (inactive)
COc1ccc(OC)c(-n2nnc(-c3nc(-c4cc(OC)c(OC)c(OC)c4)no3)c2C)c1 | -6.72% (inactive)
CCC1(C)Cc2c(sc3[nH]c(=S)n(Cc4ccccc4)c(=O)c23)CO1 (configuration not stated) | -1.45% (inactive)
FC(F)(F)c1cc(Nc2nc3ccccc3c3nncn23)ccc1Cl | -0.606% (inactive)
COc1cc2[nH]c(=O)n(Cc3ccc(C(=O)NC4CCN(Cc5ccccc5)CC4)cc3)c(=O)c2cc1OC | 8.55% (inactive)
COc1cc(OC)c(C(=O)NC2CC(C)(C)NC(C)(C)C2)cc1OC | -1.99% (inactive)
COc1ccc(Cl)cc1C(=O)NCc1cn(C)nc1C | -31.1% (active)
COc1ccc(NC(=O)C2=CC(c3ccc(OC)c(OC)c3)=NS(=O)(=O)N2C)cc1 | -44.8% (active)
CCc1sc(C(=O)N2CCN(CC(=O)Nc3cccc(F)c3)CC2)cc1C | -30.4% (active)
